# Results: ChEMBL document CHEMBL1961873, “Compounds: GSK PKIS; Assays: Nanosyn kinase panel” (2012)
# How the values were obtained:
# [1] = biological target: Leukocyte tyrosine kinase receptor (Homo sapiens) (UniProt P29376); conditions: at 1 µM;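 note: each value is the mean inhibition of LTK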
# [2] = biological target: Tyrosine-protein kinase Lyn (Homo sapiens) (UniProt P07948); conditions: at 0.1 µM
# [3] = biological target: Tyrosine-protein kinase Lyn (Homo sapiens) (UniProt P07948); conditions: at 1 µM
# [4] = biological target: Tyrosine-protein kinase Lyn (Homo sapiens) (UniProt P07948); conditions: at 0.1 µM; remark: listed apart in the source
# [5] = biological target: Tyrosine-protein kinase Lyn (Homo sapiens) (UniProt P07948); conditions: at 1 µM; remark: listed apart in the source
# [6] = biological target: T1, Tyrosine-protein kinase Mer (Homo sapiens) (UniProt Q12866); conditions: at 0.1 µM
# T1 sequence (whole entry): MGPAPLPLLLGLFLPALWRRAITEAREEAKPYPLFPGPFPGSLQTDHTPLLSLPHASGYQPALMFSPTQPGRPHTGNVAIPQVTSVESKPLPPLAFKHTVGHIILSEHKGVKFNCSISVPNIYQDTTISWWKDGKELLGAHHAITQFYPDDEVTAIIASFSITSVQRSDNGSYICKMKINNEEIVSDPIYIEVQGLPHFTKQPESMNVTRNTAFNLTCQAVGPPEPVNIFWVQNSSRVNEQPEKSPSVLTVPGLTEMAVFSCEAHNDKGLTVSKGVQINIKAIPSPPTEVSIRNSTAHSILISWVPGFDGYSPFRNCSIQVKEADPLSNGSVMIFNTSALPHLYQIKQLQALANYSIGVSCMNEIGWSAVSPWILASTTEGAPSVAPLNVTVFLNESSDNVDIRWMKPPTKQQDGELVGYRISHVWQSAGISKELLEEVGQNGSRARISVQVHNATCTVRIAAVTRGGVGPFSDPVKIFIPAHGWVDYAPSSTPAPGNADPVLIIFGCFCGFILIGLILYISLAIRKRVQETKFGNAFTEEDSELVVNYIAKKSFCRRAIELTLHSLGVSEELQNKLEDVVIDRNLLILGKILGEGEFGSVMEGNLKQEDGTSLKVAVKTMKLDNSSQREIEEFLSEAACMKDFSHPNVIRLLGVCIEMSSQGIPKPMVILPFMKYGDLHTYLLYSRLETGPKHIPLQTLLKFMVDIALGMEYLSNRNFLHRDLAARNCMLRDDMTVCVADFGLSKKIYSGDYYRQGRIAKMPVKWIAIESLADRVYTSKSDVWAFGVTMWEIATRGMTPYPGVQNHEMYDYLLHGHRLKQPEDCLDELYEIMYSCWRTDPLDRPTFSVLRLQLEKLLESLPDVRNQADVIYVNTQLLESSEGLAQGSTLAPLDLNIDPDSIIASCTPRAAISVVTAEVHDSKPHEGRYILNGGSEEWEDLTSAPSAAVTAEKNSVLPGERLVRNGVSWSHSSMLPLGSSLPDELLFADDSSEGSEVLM
# [7] = biological target: T1, Tyrosine-protein kinase Mer (Homo sapiens); conditions: at 1 µM
# [8] = biological target: Hepatocyte growth factor receptor (Homo sapiens) (UniProt P08581); conditions: at 0.1 µM
# Sequence of Hepatocyte growth factor receptor (Homo sapiens) (P08581 whole entry): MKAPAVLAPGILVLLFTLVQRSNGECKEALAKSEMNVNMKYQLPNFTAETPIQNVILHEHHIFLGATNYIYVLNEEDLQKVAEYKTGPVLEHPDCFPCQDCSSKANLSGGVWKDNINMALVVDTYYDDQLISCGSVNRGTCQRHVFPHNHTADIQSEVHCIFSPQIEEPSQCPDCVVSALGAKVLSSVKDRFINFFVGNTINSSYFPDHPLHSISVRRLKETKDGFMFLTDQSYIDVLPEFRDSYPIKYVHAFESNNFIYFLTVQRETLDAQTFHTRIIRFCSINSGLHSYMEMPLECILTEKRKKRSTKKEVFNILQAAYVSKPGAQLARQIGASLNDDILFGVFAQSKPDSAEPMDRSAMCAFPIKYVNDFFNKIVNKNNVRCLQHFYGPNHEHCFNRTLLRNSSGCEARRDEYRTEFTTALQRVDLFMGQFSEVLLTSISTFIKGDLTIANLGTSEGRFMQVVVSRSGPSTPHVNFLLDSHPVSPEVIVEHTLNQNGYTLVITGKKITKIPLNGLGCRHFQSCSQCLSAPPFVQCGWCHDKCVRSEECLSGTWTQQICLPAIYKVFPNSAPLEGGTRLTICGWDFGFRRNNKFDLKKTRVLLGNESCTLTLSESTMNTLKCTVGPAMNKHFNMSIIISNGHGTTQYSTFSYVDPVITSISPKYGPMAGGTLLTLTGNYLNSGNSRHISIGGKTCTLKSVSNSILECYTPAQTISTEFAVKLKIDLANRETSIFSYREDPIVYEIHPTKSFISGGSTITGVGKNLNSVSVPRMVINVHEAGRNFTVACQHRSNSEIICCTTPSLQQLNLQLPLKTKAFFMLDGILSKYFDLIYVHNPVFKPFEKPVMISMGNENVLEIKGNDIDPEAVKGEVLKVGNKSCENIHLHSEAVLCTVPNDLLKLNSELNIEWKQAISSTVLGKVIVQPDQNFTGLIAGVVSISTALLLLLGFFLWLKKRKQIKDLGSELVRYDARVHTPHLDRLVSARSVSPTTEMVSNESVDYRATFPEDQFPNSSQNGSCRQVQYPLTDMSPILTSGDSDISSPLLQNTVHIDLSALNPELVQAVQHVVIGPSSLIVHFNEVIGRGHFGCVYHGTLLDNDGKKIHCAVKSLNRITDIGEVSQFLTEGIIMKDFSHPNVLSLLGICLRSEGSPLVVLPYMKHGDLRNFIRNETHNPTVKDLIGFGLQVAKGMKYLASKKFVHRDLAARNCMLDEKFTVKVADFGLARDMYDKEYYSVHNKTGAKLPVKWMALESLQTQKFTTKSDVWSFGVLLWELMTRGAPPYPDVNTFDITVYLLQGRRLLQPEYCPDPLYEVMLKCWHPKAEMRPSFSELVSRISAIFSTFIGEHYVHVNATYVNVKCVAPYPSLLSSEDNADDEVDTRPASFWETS
# [9] = biological target: Hepatocyte growth factor receptor (Homo sapiens) (UniProt P08581); conditions: at 1 µM
# [10] = biological target: T2, Muscle, skeletal receptor tyrosine-protein kinase (Homo sapiens) (UniProt O15146); conditions: at 0.1 µM
# T2 sequence (whole entry): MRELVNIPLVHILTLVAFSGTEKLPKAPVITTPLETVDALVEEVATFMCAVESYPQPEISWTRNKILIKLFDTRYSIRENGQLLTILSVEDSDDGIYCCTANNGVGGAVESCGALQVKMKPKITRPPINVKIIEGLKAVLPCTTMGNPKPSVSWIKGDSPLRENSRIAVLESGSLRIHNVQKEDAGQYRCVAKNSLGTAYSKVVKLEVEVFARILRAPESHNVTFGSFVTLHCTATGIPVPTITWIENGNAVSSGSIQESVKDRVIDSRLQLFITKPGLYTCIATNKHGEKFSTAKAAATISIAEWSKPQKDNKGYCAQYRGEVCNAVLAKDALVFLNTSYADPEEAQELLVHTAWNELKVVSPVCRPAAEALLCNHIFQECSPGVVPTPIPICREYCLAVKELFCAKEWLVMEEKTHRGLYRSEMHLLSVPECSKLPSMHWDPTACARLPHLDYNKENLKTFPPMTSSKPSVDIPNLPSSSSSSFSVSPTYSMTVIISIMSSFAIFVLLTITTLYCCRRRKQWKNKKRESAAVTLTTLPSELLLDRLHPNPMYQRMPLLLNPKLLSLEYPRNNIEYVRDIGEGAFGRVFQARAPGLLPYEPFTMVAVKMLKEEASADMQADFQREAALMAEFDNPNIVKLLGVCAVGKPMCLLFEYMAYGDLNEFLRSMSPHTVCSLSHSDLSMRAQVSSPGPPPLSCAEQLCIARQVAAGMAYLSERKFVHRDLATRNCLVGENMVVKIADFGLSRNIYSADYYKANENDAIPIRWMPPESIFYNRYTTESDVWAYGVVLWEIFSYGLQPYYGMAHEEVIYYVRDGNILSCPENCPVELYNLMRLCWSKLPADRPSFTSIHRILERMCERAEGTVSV
# [11] = biological target: T2, Muscle, skeletal receptor tyrosine-protein kinase (Homo sapiens); conditions: at 1 µM
# [12] = biological target: Platelet-derived growth factor receptor alpha (Homo sapiens) (UniProt P16234); conditions: at 0.1 µM
# Sequence of Platelet-derived growth factor receptor alpha (Homo sapiens) (P16234 whole entry): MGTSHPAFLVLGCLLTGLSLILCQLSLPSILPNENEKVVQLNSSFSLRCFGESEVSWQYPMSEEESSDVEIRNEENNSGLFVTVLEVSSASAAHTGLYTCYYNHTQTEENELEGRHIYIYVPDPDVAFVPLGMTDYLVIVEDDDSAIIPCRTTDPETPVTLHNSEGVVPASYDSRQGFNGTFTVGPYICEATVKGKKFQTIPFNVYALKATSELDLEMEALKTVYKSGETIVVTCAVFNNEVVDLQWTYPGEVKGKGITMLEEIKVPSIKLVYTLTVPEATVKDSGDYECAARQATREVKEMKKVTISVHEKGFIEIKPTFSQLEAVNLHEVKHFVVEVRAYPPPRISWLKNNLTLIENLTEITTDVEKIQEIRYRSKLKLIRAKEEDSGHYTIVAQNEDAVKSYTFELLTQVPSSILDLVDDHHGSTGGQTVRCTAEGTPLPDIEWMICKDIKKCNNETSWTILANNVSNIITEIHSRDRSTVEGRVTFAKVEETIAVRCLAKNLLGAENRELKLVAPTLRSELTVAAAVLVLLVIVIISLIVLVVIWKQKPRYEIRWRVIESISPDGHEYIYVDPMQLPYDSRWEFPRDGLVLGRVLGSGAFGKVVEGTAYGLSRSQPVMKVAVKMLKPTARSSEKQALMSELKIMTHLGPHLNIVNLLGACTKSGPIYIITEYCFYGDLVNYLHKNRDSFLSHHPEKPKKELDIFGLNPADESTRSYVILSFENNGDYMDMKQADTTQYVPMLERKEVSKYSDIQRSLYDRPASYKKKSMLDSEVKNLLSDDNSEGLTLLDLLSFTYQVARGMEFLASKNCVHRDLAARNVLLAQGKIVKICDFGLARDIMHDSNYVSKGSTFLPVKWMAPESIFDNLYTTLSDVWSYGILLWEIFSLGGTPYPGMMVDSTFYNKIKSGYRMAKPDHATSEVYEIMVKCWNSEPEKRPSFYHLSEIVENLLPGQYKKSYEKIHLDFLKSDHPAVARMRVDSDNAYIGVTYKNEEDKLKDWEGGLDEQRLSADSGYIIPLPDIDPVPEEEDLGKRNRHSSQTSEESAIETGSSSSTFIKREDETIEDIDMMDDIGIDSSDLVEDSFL
# [13] = biological target: Platelet-derived growth factor receptor alpha (Homo sapiens) (UniProt P16234); conditions: at 1 µM
# [14] = tested on: Platelet-derived growth factor receptor alpha (Homo sapiens), P16234 [D842V]; conditions: at 0.1 µM
# [15] = tested on: Platelet-derived growth factor receptor alpha (Homo sapiens), P16234 [D842V]; conditions: at 1 µM
# [16] = tested on: Platelet-derived growth factor receptor alpha (Homo sapiens), P16234 [T674I]; conditions: at 0.1 µM
# Sequence of Platelet-derived growth factor receptor alpha (Homo sapiens), P16234 [T674I] (P16234 whole entry T674I): as the sequence (P16234 whole entry) above, with T674I counted along it
# [17] = tested on: Platelet-derived growth factor receptor alpha (Homo sapiens), P16234 [T674I]; conditions: at 1 µM
# [18] = tested on: Platelet-derived growth factor receptor alpha (Homo sapiens), P16234 [V561D]; conditions: at 0.1 µM
# [19] = tested on: Platelet-derived growth factor receptor alpha (Homo sapiens), P16234 [V561D]; conditions: at 1 µM
# [20] = biological target: Platelet-derived growth factor receptor beta (Homo sapiens) (UniProt P09619); conditions: at 0.1 µM;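 note: reported value is the mean percent inhibition of the kinase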
# Sequence of Leukocyte tyrosine kinase receptor (Homo sapiens) (P29376 whole entry): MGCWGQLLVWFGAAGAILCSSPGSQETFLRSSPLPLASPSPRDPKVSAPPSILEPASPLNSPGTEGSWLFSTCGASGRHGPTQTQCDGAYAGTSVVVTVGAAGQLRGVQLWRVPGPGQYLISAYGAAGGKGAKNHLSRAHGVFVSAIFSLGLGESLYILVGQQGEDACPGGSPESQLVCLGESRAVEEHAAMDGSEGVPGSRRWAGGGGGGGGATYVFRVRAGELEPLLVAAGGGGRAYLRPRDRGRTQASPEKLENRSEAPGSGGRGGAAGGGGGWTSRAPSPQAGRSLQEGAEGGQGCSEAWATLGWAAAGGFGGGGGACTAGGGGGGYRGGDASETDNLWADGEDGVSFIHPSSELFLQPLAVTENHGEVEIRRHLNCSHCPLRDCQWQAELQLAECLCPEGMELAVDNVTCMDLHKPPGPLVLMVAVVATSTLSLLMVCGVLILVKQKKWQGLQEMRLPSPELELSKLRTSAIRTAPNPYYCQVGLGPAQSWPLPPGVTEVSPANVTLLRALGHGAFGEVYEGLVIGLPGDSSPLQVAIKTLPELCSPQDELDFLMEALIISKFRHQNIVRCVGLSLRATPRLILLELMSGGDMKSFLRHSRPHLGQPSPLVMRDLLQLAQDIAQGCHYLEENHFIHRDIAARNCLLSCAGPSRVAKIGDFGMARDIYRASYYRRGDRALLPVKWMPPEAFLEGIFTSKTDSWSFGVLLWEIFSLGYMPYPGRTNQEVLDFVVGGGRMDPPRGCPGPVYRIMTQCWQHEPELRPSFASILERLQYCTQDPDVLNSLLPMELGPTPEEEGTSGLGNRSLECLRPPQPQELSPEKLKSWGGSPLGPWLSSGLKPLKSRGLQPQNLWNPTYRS
# Sequence of Tyrosine-protein kinase Lyn (Homo sapiens) (P07948 2-512 limits assumed): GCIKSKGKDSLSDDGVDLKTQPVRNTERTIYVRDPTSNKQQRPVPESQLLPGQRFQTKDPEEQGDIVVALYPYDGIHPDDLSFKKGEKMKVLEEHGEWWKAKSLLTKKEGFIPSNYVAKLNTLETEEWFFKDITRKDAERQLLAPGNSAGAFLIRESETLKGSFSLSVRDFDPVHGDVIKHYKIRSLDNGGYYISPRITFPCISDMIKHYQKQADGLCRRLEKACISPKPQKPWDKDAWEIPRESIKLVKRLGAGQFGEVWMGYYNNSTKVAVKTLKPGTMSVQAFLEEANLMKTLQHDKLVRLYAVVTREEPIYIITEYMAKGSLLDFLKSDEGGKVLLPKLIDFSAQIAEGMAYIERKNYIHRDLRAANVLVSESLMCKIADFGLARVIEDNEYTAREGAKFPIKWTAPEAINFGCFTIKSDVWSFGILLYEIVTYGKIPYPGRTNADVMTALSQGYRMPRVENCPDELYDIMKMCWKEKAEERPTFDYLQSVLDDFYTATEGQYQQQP
smiles,measurement,setting,value
CCn1c(-c2nonc2N)nc2ccncc21,inhibition,[1],0.42%
same,inhibition,[2],2.64%
same,inhibition,[3],-1.88%
same,inhibition,[4],1.5%
same,inhibition,[5],-0.9%
same,inhibition,[6],0.16%
same,inhibition,[7],-0.52%
same,inhibition,[8],8.81%
same,inhibition,[9],2.41%
same,inhibition,[10],-0.65%
same,inhibition,[11],1.96%
same,inhibition,[12],8.83%
same,inhibition,[13],7.48%
same,inhibition,[14],0.54%
same,inhibition,[15],1.96%
same,inhibition,[16],2.72%
same,inhibition,[17],1.31%
same,inhibition,[18],2.31%
same,inhibition,[19],3.59%
same,inhibition,[20],0.36%
COc1ccc(-c2ccncc2)cc1C(N)=O,inhibition,[1],5.79%
same,inhibition,[2],4.67%
same,inhibition,[3],4.69%
same,inhibition,[4],2.01%
same,inhibition,[5],4.65%
same,inhibition,[6],2.57%
same,inhibition,[7],5.63%
same,inhibition,[8],3.93%
same,inhibition,[9],5.8%
same,inhibition,[10],2.42%
same,inhibition,[11],8.58%
same,inhibition,[12],10.2%
same,inhibition,[13],15.4%
same,inhibition,[14],1.62%
same,inhibition,[15],4.35%
same,inhibition,[16],5.26%
same,inhibition,[17],8.98%
same,inhibition,[18],3.41%
same,inhibition,[19],6.77%
same,inhibition,[20],5.16%
CNC(=O)c1cncc(/C=C/c2c(Cl)cccc2Cl)c1,inhibition,[1],5.04%
same,inhibition,[2],11.1%
same,inhibition,[3],48.7%
same,inhibition,[4],7.62%
same,inhibition,[5],43.5%
same,inhibition,[6],2.3%
same,inhibition,[7],2.24%
same,inhibition,[8],2.67%
same,inhibition,[9],1.88%
same,inhibition,[10],3.75%
same,inhibition,[11],6.78%
same,inhibition,[12],8.07%
same,inhibition,[13],21.1%
same,inhibition,[14],0.55%
same,inhibition,[15],4.33%
same,inhibition,[16],1.59%
same,inhibition,[17],5.24%
same,inhibition,[18],14.1%
same,inhibition,[19],43%
same,inhibition,[20],5.46%
CCn1c(-c2nonc2N)nc2cncc(C(=O)N3CC[C@H](N)C3)c21,inhibition,[1],4.61%
same,inhibition,[2],8.57%
same,inhibition,[3],7.74%
same,inhibition,[4],6.42%
same,inhibition,[5],5.67%
same,inhibition,[6],0.47%
same,inhibition,[7],3.48%
same,inhibition,[8],5.74%
same,inhibition,[9],5.85%
same,inhibition,[10],4.23%
same,inhibition,[11],3.51%
same,inhibition,[12],7.67%
same,inhibition,[13],6.08%
same,inhibition,[14],4.02%
same,inhibition,[15],5.6%
same,inhibition,[16],6.8%
same,inhibition,[17],8.93%
same,inhibition,[18],2.86%
same,inhibition,[19],1.28%
same,inhibition,[20],4.13%
CCn1c(-c2nonc2N)nc2c(N3CCCC3)nccc21,inhibition,[1],-0.6%
same,inhibition,[2],1.31%
same,inhibition,[3],-0.07%
same,inhibition,[4],1.13%
same,inhibition,[5],0.52%
same,inhibition,[6],0.24%
same,inhibition,[7],1.56%
same,inhibition,[8],-3.32%
same,inhibition,[9],-1.91%
same,inhibition,[10],1.25%
same,inhibition,[11],3.11%
same,inhibition,[12],-0.08%
same,inhibition,[13],6.63%
same,inhibition,[14],1.78%
same,inhibition,[15],3.11%
same,inhibition,[16],0.33%
same,inhibition,[17],0.11%
same,inhibition,[18],3.21%
same,inhibition,[19],3.61%
same,inhibition,[20],3.37%
Cc1nn(C)c2cc(N(C)c3ccnc(Nc4cccc(S(N)(=O)=O)c4)n3)ccc12,inhibition,[1],29%
same,inhibition,[2],13.6%
same,inhibition,[3],51.3%
same,inhibition,[4],9.71%
same,inhibition,[5],46.8%
same,inhibition,[6],2.42%
same,inhibition,[7],18.8%
same,inhibition,[8],7.18%
same,inhibition,[9],37.1%
same,inhibition,[10],2.31%
same,inhibition,[11],6.58%
same,inhibition,[12],22.9%
same,inhibition,[13],61.2%
same,inhibition,[14],7.33%
same,inhibition,[15],36.1%
same,inhibition,[16],5.29%
same,inhibition,[17],15.1%
same,inhibition,[18],23.2%
same,inhibition,[19],70.1%
same,inhibition,[20],18.2%
